# Data from PubChem BioAssay.
# Unmarked numbers belong to inactive results. Activity calls are given as the source filed them. Rule as the data show it, unless noted: active = inhibition above about 36%; inactive = the rest.
# System: transactivating tegument protein VP16 (Human herpesvirus 1)
# Assay: compounds suppressing VP16-driven luciferase signal – cell-based, luminescence, single concentration, counter-screen for SRC2 inhibitor project (AID 652007)
# Conditions: cell-based VP16 transactivation luciferase reporter, at 8.9 µM, hits give high values
row,Compound,inhibition
1,Cc1ccc(-c2nc(-c3ccccn3)no2)cc1Cl,11.8%
2,Cc1ccc(C(=O)O/N=C(\N)c2ccccn2)cc1C,-29.9%
3,COc1ccc(CNCc2ccc(C(F)(F)F)cc2)cc1OC,0.19%
4,O=C(CCCN1C(=O)/C(=C/c2ccccc2Cl)SC1=S)Nc1cccnc1,-29.3%
5,CC(C)Cc1nnc(NC(=O)CCC(=O)N2CCN(Cc3ccccc3)CC2)s1,8.01%
6,CC(=O)Nc1cc(=O)c2cccnc2[nH]1,-8.33%
7,COc1ccccc1NC(=S)N1CCCCCC1,-7.33%
8,COCc1ccc(C(=O)N2CCC(CCC(=O)Nc3cccc(C)c3)CC2)s1,27.4%
9,CCCNC(=O)c1ccc(N2CCC3(CC2)CC(c2cccc(Br)c2)=NO3)c([N+](=O)[O-])c1,8%
10,Cc1ccc(-c2c(C(=O)N/N=C/C3CCCCC3)nnn2-c2nonc2N)cc1,-21.5%
11,Cc1ccoc1C(=O)Nc1ccc(CC(=O)O)cc1,41.7% (active)
12,NC(=O)C1CCN(CCS(=O)(=O)c2ccc(Cl)cc2)CC1,-1.09%
13,COc1cc(CNS(=O)(=O)c2ccc3c(c2)CC(C)N3C(=O)C2CCC2)cc(OC)c1OC (stereo not given),5.37%
14,CCC(=O)Nc1ccc(NC(=O)c2oc3ccccc3c2C)cc1,-12.3%
15,O=C1N(Cc2cccc(Cl)c2)C[C@@H]2C[C@@H](c3cccc4cccnc34)N3CCC[C@@]123,-2.19%
16,CC(C)(C)n1nc(Cc2cccc3ccccc23)c2c(N)ncnc21,2.66%
17,O=[N+]([O-])c1cccc(NC(=S)Nc2nc(-c3ccc(Cl)cc3Cl)cs2)c1,-15.8%
18,CCNC(=O)C1(C)CCCN(Cc2csc(-c3ccccc3)n2)C1 (stereo not given),-30.6%
19,O=C(N=C1SC2CS(=O)(=O)CC2N1Cc1ccccc1)C1CCCO1 (stereo not given),-0.59%
20,CCN(CC)c1nc(C=Cc2ccc(N(C)C)cc2)c2nccnc2n1,17.1%

row,Compound,inhibition
1,CN=C1CC(SC)=C1c1ccc(C)cc1,-10.3%
2,CN(C(=O)CCc1nnc(-c2ccc(-c3ccccc3)cc2)o1)C1CCOCC1,-6.16%
3,Cc1cccc(N(Cc2ccccc2)C(=O)CCl)c1,15%
4,Cc1ccc2c(c1)COc1c3ccc(C(=O)O)cc3nn1-2,-24.7%
5,CC(C)(C)NS(=O)(=O)c1ccc(Oc2ncc(C(F)(F)F)cc2Cl)cc1,-20%
6,Cn1nnnc1Sc1ncnc2scc(-c3cccc(C(F)(F)F)c3)c12,36.9% (active)
7,Cc1c(CCC(=O)N2CCC(C(=O)O)CC2)c(=O)oc2cc3oc4c(c3cc12)CCCC4,33.6%
8,CN(C)S(=O)(=O)c1cccc(NC(=O)CSc2ncnc3ccccc23)c1,7.54%
9,CC(C)CC(NC(=O)c1ccco1)C(=O)Nc1ccc2c(c1)OCCO2 (stereo not given),10.6%
10,O=C(CCCN1C(=O)/C(=C/c2ccccc2Cl)SC1=S)NCCCN1CCOCC1,33.6%
11,Cc1ccc2nc(-c3cc(N)cc(N)c3)oc2c1,-8.66%
12,Cc1cc(N/N=C/c2ccc(O)cc2)nc(NS(=O)(=O)c2ccccc2)n1,-14.1%
13,Cc1ccc(NCc2nnc(SCC(=O)c3ccccc3)n2Cc2ccco2)c(C)c1,-11.6%
14,CN(Cc1ccc(Cl)cc1)C(=O)CCl,29.1%
15,Cc1ccc(-n2nc3ccc(N)cc3n2)c(C)c1,-39.4%
16,NC(=S)N1OC[C@@H]2COc3ccc4ccccc4c3[C@@H]21,2.09%
17,CC1CCCC(C)N1C(=O)c1cccc2c1-c1ccccc1/C2=N/O (stereo not given),-10.5%
18,Cc1ccc(S(=O)(=O)N2CCN(C(=O)c3cc4c(C)nn(-c5ccccc5C)c4s3)CC2)cc1,4.9%
19,CCOc1ccc(CN2CCNC(=O)C2CC(=O)NCCc2cnccn2)cc1 (stereo not given),10.4%
20,Cn1nnnc1Sc1ncnc2scc(-c3ccc(C#N)cc3)c12,12.5%

# Molecular target: Nuclear receptor coactivator 2 (Homo sapiens) (UniProt Q15596)
# Assay: inhibition of GAL4-SRC2 driven luciferase expression – cell-based, luminescence, HEK293, triplicate, confirmation (AID 652008;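 active = mean inhibition above 46.5%, the solvent-only control mean plus 3 SD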;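 also: 0% = DMSO-treated cells and 100% = Gossypol at 36 µM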)
# Conditions: HEK293 GAL4-SRC2 luciferase reporter, at 8.9 µM, hits give high values
# Nuclear receptor coactivator 2 (Homo sapiens), sequence (Q15596 whole entry, looked up, the tested form may be a part): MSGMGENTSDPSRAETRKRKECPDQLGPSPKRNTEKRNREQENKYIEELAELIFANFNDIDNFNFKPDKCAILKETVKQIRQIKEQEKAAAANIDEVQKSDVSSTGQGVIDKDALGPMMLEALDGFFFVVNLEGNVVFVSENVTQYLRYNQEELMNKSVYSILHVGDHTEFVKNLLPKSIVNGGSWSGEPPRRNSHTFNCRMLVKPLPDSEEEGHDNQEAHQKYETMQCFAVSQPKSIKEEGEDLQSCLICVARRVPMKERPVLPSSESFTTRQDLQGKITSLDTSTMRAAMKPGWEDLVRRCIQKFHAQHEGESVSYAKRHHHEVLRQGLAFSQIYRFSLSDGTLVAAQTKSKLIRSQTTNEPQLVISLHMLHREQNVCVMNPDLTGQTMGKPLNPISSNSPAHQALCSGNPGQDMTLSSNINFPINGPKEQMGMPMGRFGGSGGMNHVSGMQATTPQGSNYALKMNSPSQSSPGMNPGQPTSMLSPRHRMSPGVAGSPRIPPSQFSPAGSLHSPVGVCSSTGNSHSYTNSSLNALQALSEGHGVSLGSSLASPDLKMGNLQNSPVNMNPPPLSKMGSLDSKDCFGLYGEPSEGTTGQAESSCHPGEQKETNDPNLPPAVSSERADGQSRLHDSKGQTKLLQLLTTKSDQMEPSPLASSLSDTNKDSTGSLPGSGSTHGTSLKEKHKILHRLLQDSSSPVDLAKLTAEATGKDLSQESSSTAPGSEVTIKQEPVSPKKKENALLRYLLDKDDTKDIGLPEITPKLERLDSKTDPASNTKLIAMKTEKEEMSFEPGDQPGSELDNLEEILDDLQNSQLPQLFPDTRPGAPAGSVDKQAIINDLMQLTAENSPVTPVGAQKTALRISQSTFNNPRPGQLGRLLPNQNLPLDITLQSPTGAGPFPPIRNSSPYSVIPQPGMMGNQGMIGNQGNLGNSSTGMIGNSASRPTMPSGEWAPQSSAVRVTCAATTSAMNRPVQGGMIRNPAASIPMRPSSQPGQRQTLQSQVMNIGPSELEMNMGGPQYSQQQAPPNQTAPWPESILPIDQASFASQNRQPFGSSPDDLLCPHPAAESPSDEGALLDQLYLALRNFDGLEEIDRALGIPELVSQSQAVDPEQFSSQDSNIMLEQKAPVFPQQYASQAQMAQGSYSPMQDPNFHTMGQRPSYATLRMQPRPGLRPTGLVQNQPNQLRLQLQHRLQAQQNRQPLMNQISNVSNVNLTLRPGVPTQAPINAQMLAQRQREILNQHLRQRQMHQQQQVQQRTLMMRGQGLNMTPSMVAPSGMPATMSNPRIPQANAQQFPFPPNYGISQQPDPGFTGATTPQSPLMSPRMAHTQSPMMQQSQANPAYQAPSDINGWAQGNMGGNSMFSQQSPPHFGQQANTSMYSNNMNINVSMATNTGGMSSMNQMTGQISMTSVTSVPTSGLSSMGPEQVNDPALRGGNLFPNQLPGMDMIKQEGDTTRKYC
row,Compound,inhibition
1,Cc1ccc(-c2nc(-c3ccccn3)no2)cc1Cl,34%
2,Cc1ccc(C(=O)O/N=C(\N)c2ccccn2)cc1C,-24.9%
3,COc1ccc(CNCc2ccc(C(F)(F)F)cc2)cc1OC,-3.81%
4,O=C(CCCN1C(=O)/C(=C/c2ccccc2Cl)SC1=S)Nc1cccnc1,-4.66%
5,CC(C)Cc1nnc(NC(=O)CCC(=O)N2CCN(Cc3ccccc3)CC2)s1,17.4%
6,CC(=O)Nc1cc(=O)c2cccnc2[nH]1,-9.24%
7,COc1ccccc1NC(=S)N1CCCCCC1,-14.3%
8,COCc1ccc(C(=O)N2CCC(CCC(=O)Nc3cccc(C)c3)CC2)s1,46.9% (active)
9,CCCNC(=O)c1ccc(N2CCC3(CC2)CC(c2cccc(Br)c2)=NO3)c([N+](=O)[O-])c1,7.7%
10,Cc1ccc(-c2c(C(=O)N/N=C/C3CCCCC3)nnn2-c2nonc2N)cc1,-23%
11,Cc1ccoc1C(=O)Nc1ccc(CC(=O)O)cc1,83.4% (active)
12,NC(=O)C1CCN(CCS(=O)(=O)c2ccc(Cl)cc2)CC1,-24.6%
13,COc1cc(CNS(=O)(=O)c2ccc3c(c2)CC(C)N3C(=O)C2CCC2)cc(OC)c1OC (stereo not given),29.3%
14,CCC(=O)Nc1ccc(NC(=O)c2oc3ccccc3c2C)cc1,38.1%
15,O=C1N(Cc2cccc(Cl)c2)C[C@@H]2C[C@@H](c3cccc4cccnc34)N3CCC[C@@]123,-23.5%
16,CC(C)(C)n1nc(Cc2cccc3ccccc23)c2c(N)ncnc21,29.4%
17,O=[N+]([O-])c1cccc(NC(=S)Nc2nc(-c3ccc(Cl)cc3Cl)cs2)c1,9.75%
18,CCNC(=O)C1(C)CCCN(Cc2csc(-c3ccccc3)n2)C1 (stereo not given),-4.83%
19,O=C(N=C1SC2CS(=O)(=O)CC2N1Cc1ccccc1)C1CCCO1 (stereo not given),-2.87%
20,CCN(CC)c1nc(C=Cc2ccc(N(C)C)cc2)c2nccnc2n1,21.8%

row,Compound,inhibition
1,CN=C1CC(SC)=C1c1ccc(C)cc1,1.69%
2,CN(C(=O)CCc1nnc(-c2ccc(-c3ccccc3)cc2)o1)C1CCOCC1,26.7%
3,Cc1cccc(N(Cc2ccccc2)C(=O)CCl)c1,33.4%
4,Cc1ccc2c(c1)COc1c3ccc(C(=O)O)cc3nn1-2,-1.87%
5,CC(C)(C)NS(=O)(=O)c1ccc(Oc2ncc(C(F)(F)F)cc2Cl)cc1,14.2%
6,Cn1nnnc1Sc1ncnc2scc(-c3cccc(C(F)(F)F)c3)c12,52.3% (active)
7,Cc1c(CCC(=O)N2CCC(C(=O)O)CC2)c(=O)oc2cc3oc4c(c3cc12)CCCC4,61% (active)
8,CN(C)S(=O)(=O)c1cccc(NC(=O)CSc2ncnc3ccccc23)c1,29.7%
9,CC(C)CC(NC(=O)c1ccco1)C(=O)Nc1ccc2c(c1)OCCO2 (stereo not given),7.27%
10,O=C(CCCN1C(=O)/C(=C/c2ccccc2Cl)SC1=S)NCCCN1CCOCC1,45.9%
11,Cc1ccc2nc(-c3cc(N)cc(N)c3)oc2c1,38.3%
12,Cc1cc(N/N=C/c2ccc(O)cc2)nc(NS(=O)(=O)c2ccccc2)n1,16.5%
13,Cc1ccc(NCc2nnc(SCC(=O)c3ccccc3)n2Cc2ccco2)c(C)c1,-16.7%
14,CN(Cc1ccc(Cl)cc1)C(=O)CCl,25.3%
15,Cc1ccc(-n2nc3ccc(N)cc3n2)c(C)c1,21.3%
16,NC(=S)N1OC[C@@H]2COc3ccc4ccccc4c3[C@@H]21,48.6% (active)
17,CC1CCCC(C)N1C(=O)c1cccc2c1-c1ccccc1/C2=N/O (stereo not given),8.15%
18,Cc1ccc(S(=O)(=O)N2CCN(C(=O)c3cc4c(C)nn(-c5ccccc5C)c4s3)CC2)cc1,4.62%
19,CCOc1ccc(CN2CCNC(=O)C2CC(=O)NCCc2cnccn2)cc1 (stereo not given),-23.9%
20,Cn1nnnc1Sc1ncnc2scc(-c3ccc(C#N)cc3)c12,30.8%
